Where “and” joins values, the source holds several entries; their conditions need not be identical. Identical values can stand only once. Compounds without any hit were thinned out: in the full panel of roughly 83,000, 20% have a hit.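 Plates (96-well) were seeded with cells, treated with compound at one concentration, and incubated for 48 hours before percent growth was determined.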 Calls of active or inactive are those of the source. The calls were made as follows: active = growth percent below 10; inactive = the rest.

Consider 2 compounds from PubChem BioAssay (NCI).

Assay in all cases: NCI-60 one-dose screen, 48 h (100 = growth as untreated, 0 = no growth, -100 = all killed)
One assay relates to NCI-H226 lung. As to conditions: 10 µM.
The subject of a further assay is NCI-H322M lung. Conditions: 10 µM.
The test system of another assay is HOP-62 NSCLC. As to conditions: 10 µM.
The next assay concerns NCI-H460 lung. Conditions: 10 µM.
In a further assay the test system is A549/ATCC NSCLC. As to conditions: 10 µM.
For a further assay, the system named is COLO 205 colon. Conditions: 10 µM.
The subject of the next assay is DU-145 prostate. As to conditions: 10 µM.
The subject of another assay is SF-268 CNS. As to conditions: 10 µM.
Another assay relates to SF-295 CNS. Conditions: 10 µM.
In the next assay the test system is SF-539 CNS. Conditions: 10 µM.
Another assay concerns HCT-15 colon. As to conditions: 10 µM.
For the next assay, the system named is HT29 colon. As to conditions: 10 µM.
The test system of another assay is SNB-75 CNS. Conditions: 10 µM.
A further assay concerns SNB-19 CNS. As to conditions: 10 µM.
In another assay the test system is U251 CNS. As to conditions: 10 µM.
The test system of another assay is PC-3 prostate. Conditions: 10 µM.
The test system of a further assay is EKVX NSCLC. Conditions: 10 µM.
For a further assay, the system named is UO-31 renal. As to conditions: 10 µM.
The next assay deals with ACHN renal. As to conditions: 10 µM.
The test system of another assay is HL-60(TB) leukemia. Conditions: 10 µM unless noted.

For `CCC(C)[C@H]1C(=O)O[C@H](C(C)C)C(=O)N(C)[C@@H](C(C)C)C(=O)O[C@H](C(C)C)C(=O)N(C)[C@@H](C(C)C)C(=O)O[C@H](C(C)C)C(=O)N1C` (stereo not given in full), the growth in the assay on NCI-H226 lung is 21.2% (inactive); in the assay with NCI-H322M lung, 14.3% (inactive); in the assay on HOP-62 NSCLC it was 15% (inactive); in the assay with NCI-H460 lung it was 7.94% (active); in the assay on A549/ATCC NSCLC, 14.5% (inactive); with COLO 205 colon it was -74.7% (active). The growth is 26.9% (inactive) in the assay with DU-145 prostate; 21.9% (inactive) with SF-268 CNS; 9.15% (active) with SF-295 CNS; 19.1% (inactive) in the assay with SF-539 CNS; 14.6% (inactive) in the assay on HCT-15 colon; 9.91% (active) with HT29 colon. Further, the growth with SNB-75 CNS was 2.63% (active); in the assay with SNB-19 CNS, 21.6% (inactive); in the assay on U251 CNS, 13.5% (inactive); with PC-3 prostate, 12.2% (inactive); in the assay on EKVX NSCLC, 24% (inactive); in the assay on UO-31 renal, -10.8% (active). Moreover, the values for the growth in the assay on ACHN renal and in the assay with HL-60(TB) leukemia were 9.28% (active) and -48.8% (active), respectively.
Turning to `C/C=C/CC(C)C(O)[C@H](NC(=O)[C@@H]1CCCN1C(=O)C(C)(C)NC(=O)CCCCCCC)C(=O)N[C@@](C)(CC)C(=O)N[C@@H](CCC(N)=O)C(=O)N[C@H](CCC(N)=O)C(=O)NC(C)(C)C(=O)NC(C)(C)C(=O)N[C@@H](CCC(N)=O)C(=O)N[C@H](CC(C)C)C(=O)N[C@H](CO)CC(C)C` (stereo not given in full), the growth in the assay on NCI-H226 lung is 105% (inactive) and 6.63% (active); in the assay with NCI-H322M lung, 108% (inactive) and 70% (inactive); with HOP-62 NSCLC, 95.9% (inactive) and 14.5% (inactive); in the assay on NCI-H460 lung, 105% (inactive) and 13.1% (inactive); in the assay on A549/ATCC NSCLC it was 109% (inactive) and 30% (inactive); in the assay with COLO 205 colon, 118% (inactive) and -46.4% (active). Further, the growth in the assay with DU-145 prostate was 110% (inactive) and -35.4% (active); with SF-268 CNS it was 107% (inactive) and -8.99% (active); with SF-295 CNS, 98.8% (inactive) and -22.2% (active); in the assay with SF-539 CNS it was 100% (inactive) and -45.7% (active); in the assay on HCT-15 colon, 100% (inactive) and 22.1% (inactive); in the assay on HT29 colon it was 113% (inactive) and 37.8% (inactive). Moreover, the growth in the assay on SNB-75 CNS was 109% (inactive) and -30.3% (active); in the assay on SNB-19 CNS, 101% (inactive) and 14% (inactive); in the assay with U251 CNS, 101% (inactive) and -17.8% (active); in the assay on PC-3 prostate, 103% (inactive) and 17.3% (inactive); with EKVX NSCLC, 100% (inactive) and 5.16% (active); in the assay on UO-31 renal, 96.7% (inactive) and 16.1% (inactive). Moreover, the growth is 103% (inactive) and 32% (inactive) in the assay with ACHN renal; 94.8% (inactive) and -6.76% (active) in the assay with HL-60(TB) leukemia.
